Experimental data published in PubChem BioAssay (EPA / NIEHS).
More than one record can exist for a structure, and the calls need not agree. Activity calls are given as the source filed them. The calls were made as follows: active = hit-call score of the fitted dose curve at least 0.9, where 1 is the maximum; inactive = score below 0.9.

experiment: ATG_Sox_CIS: Attagene CIS-FACTORIAL HepG2 Assay for human SRY-box transcription factor (SOX) (AID 2282960); conditions: HepG2 Attagene cis-factorial SOX reporter, mRNA; actives raise or lower the signal
Experimental: ATG_CIS is a cell-based, multiplexed-readout assay that uses HepG2, a human liver cell line, with measurements taken at 24 hours after chemical dosing in a 24-well plate.ATG_Sox_CIS is one of 52 assay component(s) measured or calculated from the ATG_CIS assay. It is designed to make measurements of mRNA induction, a form of inducible reporter, as detected with fluorescence intensity signals by Reverse transcription polymerase chain reaction (RT-PCR) and Capillary electrophoresis technology.Data from the assay component ATG_Sox_CIS was analyzed into 1 assay endpoint. This assay endpoint, ATG_Sox_CIS, was analyzed with bidirectional fitting relative to DMSO as the negative control and baseline of activity. Using a type of inducible reporter, measures of mRNA for gain or loss-of-signal activity can be used to understand the reporter gene at the transcription factor-level as they relate to the gene SOX1. Furthermore, this assay endpoint can be referred to as a primary readout, because this assay has produced multiple assay endpoints where this one serves a reporter gene function. To generalize the intended target to other relatable targets, this assay endpoint is annotated to the dna binding intended target family, where the subfamily is HMG box protein.
Human liver HepG2 cells are transiently transfected with multiple reporter transcription units (MRTUs) in 6-well plates using FuGene 6 reagent (Roche; 3 ml FuGene/1 mg DNA). The MRTU constructs are regulated by a cis-regulating element (promoter). […] A major difference between the CIS and TRANS system is that in CIS activities of endogenous TFs are measured, whereas the TRANS assay evaluates changes in activities of exogenous, chimeric NR-Gal4 proteins. […] At the end of 24 hour incubation, total RNA was isolated using TriZol reagent (Invitrogen). The isolated RNA is then reverse-transcribed using oligo(dT) primer and Mo-MLV reverse transcriptase (Invitrogen) with DNAse I (Ambion) treatment for 30 min. The one-tenth of the produced cDNA was amplified by PCR using Taq DNA polymerase (Invitrogen) and two reporter sequence-specific primers. The PCR products were fluorescently labeled by primer extension with 6-arboxyfluorescein (6-FAM) 5'-labeled reporter sequence-specific primer (2 min at 95 C, 20 s at 68 C and 10 min at 72 C) and these products were digested with 5U of HpaI (New England Biolabs) for 2h at 37 C. The fragments were purified using Qiaquick PCR columns (Qiagen), analyzed on an ABI 3130xL genetic analyzer (Applied Biosystems) with peak positions identified by using a set of X-rhodamine (ROX)-labeled MapMarker1000 molecular weight standards (BioVentures). The raw capillary electrophoresis data was processed using Attagraph software (Attagene).

Structure (SMILES)	outcome	AC50
O=P(O)(O)CCC(F)(F)C(F)(F)C(F)(F)C(F)(F)C(F)(F)C(F)(F)F	inactive	
CCCCCCCCCCCCCCC	inactive	
Brc1ccc(Oc2ccc(Br)cc2Br)cc1	inactive	
O=C1C=CC(=O)N1c1cccc(N2C(=O)C=CC2=O)c1	inactive	
O=S(=O)(c1ccc(OCc2ccccc2)cc1)c1ccccc1O	inactive	
O=C(c1ccccc1)c1ccccc1	inactive	
C=CC(=O)OCC(CO)(COCC(COC(=O)C=C)(COC(=O)C=C)COC(=O)C=C)COC(=O)C=C		5.94 µM (active)
CCC(C)c1nccnc1OC (stereo not given)	inactive	
CCCCC(CC)C(=O)O (stereo not given)	inactive	
CC[N+](CC)(CC)Cc1ccccc1	inactive	
CCOCCOCC	inactive	
O=C(O)CN(CCCN(CC(=O)O)CC(=O)O)CC(=O)O	inactive	
CCC(C)c1ccccc1O (stereo not given)	inactive	
CCCCCCCCCCCC	inactive	
COC(O)c1ccccc1 (stereo not given)	inactive	
CCc1cccc(CC)c1N(COC)C(=O)CS(=O)(=O)O	inactive	
COC1=CC(=O)C[C@@H](C)[C@]12Oc1c(Cl)c(OC)cc(OC)c1C2=O	inactive	
CCCCCC(C)OC(=O)COc1ccc(Cl)c2cccnc12 (stereo not given)	inactive	
CCCCC=O	inactive	
Nc1cc(Cl)c(-c2cc(Cl)c(N)cc2Cl)cc1Cl		10.5 µM (active)

Structure (SMILES)	outcome	AC50
O=C1Cc2ccccc2N1c1c(Cl)cccc1Cl	inactive	
CCO[Si](C)(C)OCC	inactive	
COC(=O)CC(C(C)=O)C(=O)OC (stereo not given)	inactive	
FC(F)(F)C1(F)C(F)(F)C(F)(F)C(F)(F)C1(F)F	inactive	
COc1cccc(O)c1	inactive	
O=C(F)C(F)(F)C(F)(F)C(F)(F)C(F)F	inactive	
NNc1nc(-c2ccc([N+](=O)[O-])cc2)cs1	inactive	
FC(F)=C(F)C(F)(F)C(F)(F)C(F)(F)C(F)F	inactive	
CCC1CO1 (stereo not given)	inactive	
CC1=NN(c2ccccc2)C(=O)C1	inactive	
CN(C)c1ccc(C(=C2C=CC(=[N+](C)C)C=C2)c2ccccc2)cc1	inactive	1.36 µM (active)
O=S(=O)(O)c1ccc2cc(O)ccc2c1	inactive	
O=C1c2ccccc2C(=O)c2c(O)c(O)cc(O)c21	inactive	
CCCCCCC(C)(C)C(=O)O	inactive	
OCC(F)(F)C(F)(F)C(F)(F)C(F)(F)C(F)(F)C(F)(F)C(F)(F)C(F)(F)C(F)(F)C(F)(F)C(F)(F)F	inactive	
CCCC=O	inactive	
CCCCCCCCCCCC(=O)O	inactive	
O=C1OC2(c3ccccc31)c1cc(I)c(O)c(I)c1Oc1c2cc(I)c(O)c1I	inactive	
FCOC(C(F)(F)F)C(F)(F)F	inactive	
